In the library only some 3.9% were active in any assay of this set; here they are far more common.
GDH-TPI inh: GDH-TPI coupling enzyme inhibitors, primary screen, artefact control for M. tuberculosis FBA inhibitor project, biochemical, absorbance, full deck; inhibition, % at 4.8 µM; GDH-TPI coupled enzyme counterscreen, NADH absorbance; AID 588335, 2011; 360,000 compounds, 1.2% hits
CCHFV vOTU inh: CCHFV vOTU protease inhibitors, primary screen, biochemical, Pep-AMC substrate, fluorescence; Crimean-Congo hemorrhagic fever virus L polyprotein viral ovarian tumor (vOTU) protease …; inhibition, % at 11.5 µM; 370,000 compounds, 0.55% hits; AID 651958, 2012
Vc quorum ag: inducers of Vibrio cholerae quorum light production without autoinducers, primary screen, BH1578 luxS cqsA deficient, single point; V. cholerae BH1578 lux reporter, luminescence, 6 h; activation, % at 18.7 µM; 350,000 compounds, 0.16% hits; AID 588436, 2011; in the data active = activation mostly above about 9.7%, no sharp cut-off
Mtb FBA inh: Mtb FBA enzyme inhibitors, primary screen, biochemical, fluorescence, strain H37Rv. Fructose-bisphosphate aldolase (Mycobacterium tuberculosis (strain ATCC 25618 / H37Rv)), …. purified M. tuberculosis FBA, fluorescence read-out. inhibition, % at 1 µM. 360,000 compounds, 2.3% hits; in the data active = inhibition above about 27%
Target sequence (P9WQA3 whole entry, looked up): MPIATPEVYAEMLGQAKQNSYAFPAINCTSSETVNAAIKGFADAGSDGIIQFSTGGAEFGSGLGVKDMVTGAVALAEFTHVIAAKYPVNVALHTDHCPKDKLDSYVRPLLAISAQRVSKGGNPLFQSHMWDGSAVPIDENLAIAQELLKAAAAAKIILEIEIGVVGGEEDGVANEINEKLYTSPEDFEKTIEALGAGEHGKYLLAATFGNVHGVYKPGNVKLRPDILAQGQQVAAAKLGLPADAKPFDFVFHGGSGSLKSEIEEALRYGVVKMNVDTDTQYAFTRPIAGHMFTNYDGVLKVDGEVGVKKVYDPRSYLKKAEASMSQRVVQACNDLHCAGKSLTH
Of the large screens only hits and unclear results are named; the others gave an inactive call. Cut-off read from the data, not from the text of the source, unless noted: active = inhibition above about 30%; inactive = the rest.

O=C(CNS(=O)(=O)c1ccccc1)N/N=C/c1ccncc1	none
COc1cc2[nH]c(=S)n(NC(=O)c3ccccc3)c(=O)c2cc1OC	Vc quorum ag active
COc1ccc(CCNc2ncnc3cc(OC)c(OC)cc23)cc1OC	none
N#C/C(=C\c1ccc(O)c([N+](=O)[O-])c1)C(=O)NCc1ccccc1	GDH-TPI inh 44
O=C(N/C(=C/c1ccc(Cl)cc1)c1nc2ccccc2[nH]1)c1ccco1	GDH-TPI inh 42
CC(C)N=C(NC#N)SCc1ccc(Br)cc1	Vc quorum ag 30
COc1cc(/C=N/NC(=O)C2CC(=O)N(c3ccc(C)cc3)C2)cc(OC)c1OC (centres undefined)	none
CCN(CC)c1nc(-c2cccc(OC)c2O)nc2ccccc12	none
CC(C)OC(=O)c1nnn(-c2nonc2N)c1CN1CCc2ccccc2C1	none
CCNC(=S)N1CCNC(=O)C1CC(=O)OC (centres undefined)	none
CCOc1cc(C)nc(N2CCC(C(=O)NCC3CCCO3)CC2)n1 (centres undefined)	none
O=C(NCCCN1CCOCC1)c1sc2cc(Cl)ccc2c1Cl	none
OC(CN1CCN(c2cccc(Cl)c2)CC1)C(c1ccccc1)c1ccccc1 (centres undefined)	none
CCOC(=O)N1CCN(c2c(N3CCc4ccccc43)c(=O)c2=O)CC1	GDH-TPI inh 51.4 (no result: Vc quorum ag)
Cc1cccc(-n2c(O)c(C=NC3CCS(=O)(=O)C3)c3ccccc3c2=O)c1C (centres undefined)	GDH-TPI inh 31.0
N#CC(C(=S)Nc1ccccc1)c1nc2ccccc2[nH]1 (centres undefined)	GDH-TPI inh 61.9
CCN(c1ccc(C)cc1)S(=O)(=O)c1nnc(NC(=O)c2ccco2)s1	GDH-TPI inh 40.9
Nc1ccc(-c2nc3ccc(N)cc3[nH]2)cc1	Mtb FBA inh active
CCOc1cc(/C=C2/SC(=S)N(CC(=O)O)C2=O)ccc1OC(=O)c1cccs1	GDH-TPI inh 40.7
Cc1cc(=O)oc2cc(OCC(=O)NCC3CCC(C(=O)O)CC3)ccc12 (centres undefined)	none
CC1CN(N=Cc2ccc([N+](=O)[O-])o2)C(=N)O1 (centres undefined)	none
O=Cc1ccc(N2CCCCCC2)cc1	GDH-TPI inh 33.8
COc1ccccc1NC(=O)c1nn(-c2ccccc2)ccc1=O	none
NC(=O)[C@@H]1CCCCNc2c(F)cc([N+](=O)[O-])cc2C(=O)N[C@@H](CC(=O)O)C(=O)NCC(=O)N1	none
COc1cccc(-c2cc3c(=O)n(-c4ccccc4)c(=S)[nH]c3s2)c1	GDH-TPI inh 38.2
CC(=O)Nc1c(Cl)cnn(-c2ccccc2)c1=O	GDH-TPI inh 43
CS(=O)(=O)c1ccc(C(=O)OCc2nnc(-c3ccc(Cl)cc3)o2)cc1[N+](=O)[O-]	Mtb FBA inh 87 (no result: CCHFV vOTU inh)
CC1(C)CC(=O)C2=C(C1)Nc1[nH]c(=S)[nH]c(=O)c1C2c1ccccc1 (centres undefined)	none
C(=N\Nc1ccc2nncn2n1)/c1ccco1	none
CSc1nc2nccc(/C=C\c3ccccc3)n2n1	GDH-TPI inh 31
CCOC(=O)Nc1ccc2c(COC(=O)CNS(=O)(=O)c3cccc(Br)c3)cc(=O)oc2c1	Mtb FBA inh 155
OCCN=c1cc(-c2ccccc2)oc2ccc(Cl)cc12	GDH-TPI inh 39.8 (no result: CCHFV vOTU inh)
Nc1ccc2c(C(F)(F)F)cc(=O)oc2c1	Mtb FBA inh 62.9
COC(=O)c1cc(NC(=O)C(C)c2ccc(CC(C)C)cc2)ccc1O (centres undefined)	none
Cc1cc(C)cc(-n2c(N)c(C(=O)Nc3c(C)n(C)n(-c4ccccc4)c3=O)c3nc4ccccc4nc32)c1	none
COc1cc(NC(c2ccccc2)c2ccccc2)cc(OC)c1OC	none
COc1ccc(CN(C(=O)CSc2nnc(-c3ccccc3C)o2)c2ccc(F)cc2)cc1	Mtb FBA inh active
COc1ccc(NCC(=O)N2CCCC2)cc1Cl	none (no result: Vc quorum ag)
Nc1ccc(C(=O)Nc2ccc3nc(-c4cccnc4)[nH]c3c2)cc1	GDH-TPI inh 37
Fc1ccc(-c2ccnc3nc(-n4cccc4)nn23)cc1	none
CCOC(=O)/C(=N\Nc1ccccc1)P(=O)(c1ccccc1)c1ccccc1	GDH-TPI inh 51
CN(C)CCCNc1oc(-c2cccc(Cl)c2)nc1C#N	Mtb FBA inh 173.7
O=C(N/N=C/c1ccc[nH]1)c1cccnc1	GDH-TPI inh 45.3
Cc1ccc(Cn2c(=N)c(C(=O)NC3CCCCC3)cc3c(=O)n4ccccc4nc32)cc1	none
COc1ccc(C(=O)c2cnc(/N=C/N(C)C)s2)cc1	GDH-TPI inh 33
COc1cc(/C=N/NC(=O)c2ccc(C)nc2)cc([N+](=O)[O-])c1O	none
CCN(CC)c1ccc(C(=O)N/N=C(\C)c2ccc(O)cc2)cc1	GDH-TPI inh 34
N=c1c(C(=O)NC2CCCC2)cc2c(=O)n3ccccc3nc2n1CCCN1CCOCC1	Mtb FBA inh 157.9
Nc1c(C(=O)NCc2ccco2)c2nc3ccccc3nc2n1CCc1ccc(F)cc1	Mtb FBA inh 28
COc1ccc(C2C(C(C)=O)=C(O)C(=O)N2Cc2ccccc2)c(OC)c1 (centres undefined)	none
CC1(C)CC(=O)C=C(c2ccc3c(c2)OCO3)C1	GDH-TPI inh 32.8
N#Cc1cnn2ccc(-c3ccc4c(c3)CCC4)nc12	Mtb FBA inh 141.3
Cc1cc(=O)oc2c(CN3CCN(C)CC3)c(O)c(Cl)cc12	none (no result: Vc quorum ag, Mtb FBA inh)
CCOCCCNC(=O)C1CC(=O)N(CCc2ccc(C)cc2)C1 (centres undefined)	none
COc1ccccc1C1C(C(C)=O)=C(O)C(=O)N1c1ccc(O)cc1 (centres undefined)	GDH-TPI inh 42.0
O=C(Nc1ccc2oc(-c3ccccc3F)nc2c1)c1cncc(Br)c1	none
O=C(NCCN1CCOCC1)c1cc2c(=O)n3ccccc3nc2n1Cc1ccccc1	Mtb FBA inh active
COc1ccc(N2CCN(C(=O)COC(=O)c3cccc(S(=O)(=O)Nc4cccc(C)c4)c3)CC2)cc1	none
CCOc1ccc2c(C)c(C(=O)O)oc2c1OCC	Mtb FBA inh 156
O=C(CC1SC(=Nc2ccccc2)N(CCCCO)C1=O)NCc1ccccc1 (centres undefined)	none
Cc1cc(-c2ccccc2)[nH]c(=O)c1S(=O)(=O)c1ccccc1	Mtb FBA inh 107.2
Cc1cc(C)c2c(n1)nn1c(NCCCN(C)C)cc(C)nc21	Mtb FBA inh active
